Shown are actives, neighbours in structure and some others; about 2.8% of the full set was active somewhere.
HSP90 refold inh: HSP90 refolding inhibition in rabbit reticulocyte lysate; inhibition, % at 5.6 µM; AID 1789; luciferase refolding luminescence, 3 h; 290,000 tested, 0.91% active;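 active = inhibition above the screen-wide mean plus 3 SD, computed separately per campaign, cut at about 16% in these data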;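 note: 0% = DMSO wells and 100% = 60 µM geldanamycin wells; inhibitors lower the luminescence because luciferase stays unfolded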
SENP7 block: SENP7 protease inhibition | 330,000 tested, 1.5% active | recombinant SENP7, Z-RLRGG-aminoluciferin luminescence, 40 min | AID 434973 | Q9BQF6 | inhibition, % at 5 µM;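 active = inhibition above about 50% at the single test dose, limit read from the data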;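 note: plate controls were DMSO with enzyme for no effect and no enzyme buffer wells for full effect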
Target sequence (Q9BQF6 706-1050 limits assumed): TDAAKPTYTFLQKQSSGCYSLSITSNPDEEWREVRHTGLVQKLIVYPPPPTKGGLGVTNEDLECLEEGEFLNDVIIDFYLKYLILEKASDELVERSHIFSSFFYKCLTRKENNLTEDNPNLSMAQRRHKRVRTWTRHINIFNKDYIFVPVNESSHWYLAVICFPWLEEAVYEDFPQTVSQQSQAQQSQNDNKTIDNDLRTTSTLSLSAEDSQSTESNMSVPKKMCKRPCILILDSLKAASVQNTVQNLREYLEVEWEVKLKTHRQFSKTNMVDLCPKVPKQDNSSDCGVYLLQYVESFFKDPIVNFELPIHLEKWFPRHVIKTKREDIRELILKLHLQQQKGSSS
Platelet DG rel: platelet dense granule release activity; human platelet-rich plasma, SFLLRN dense granule ATP release, luminescence; inhibition, %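 (compounds screened at 7.5 µM in platelet-rich plasma)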; 300,000 tested, 0.22% active; AID 1663;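 active = mean replicate score, as percent of positive control, at or above 50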
SENP8 block-1: blocks the human protease SENP8; Q96LD8; purified SENP8, Z-RLRGG-aminoluciferin cleavage, luminescence; inhibition, % at 10 µM; 330,000 tested, 1.2% active; AID 2540; in the data active = inhibition above about 50%
Target sequence (Q96LD8 whole entry, looked up): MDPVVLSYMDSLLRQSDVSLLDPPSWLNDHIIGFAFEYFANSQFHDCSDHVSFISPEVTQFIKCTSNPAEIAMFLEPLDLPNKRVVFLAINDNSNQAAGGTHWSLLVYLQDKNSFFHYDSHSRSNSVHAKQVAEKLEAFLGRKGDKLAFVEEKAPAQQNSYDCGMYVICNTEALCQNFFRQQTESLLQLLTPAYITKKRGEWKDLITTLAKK
SENP6 inh: SENP6 protease inhibition; Q9GZR1; Recombinant SENP6 catalytic domain, aminoluciferin luminescence; inhibition, % at 10 µM; 330,000 tested, 1.8% active;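 active = inhibition above about 50% at the single tested dose, limit read from the data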;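 note: plate controls were DMSO wells with enzyme for no effect and DMSO wells lacking enzyme for full effect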
SENP8 block-2: SENP8 (human) protease inhibition; recombinant SENP8, Nedd8 substrate fluorescence; inhibition, % at 20 µM; 360,000 tested, 0.64% active; AID 602440; Q96LD8; in the data active = inhibition mostly above about 40%, no sharp cut-off; inactive = mostly below about 27%
SENP8 confirm: human SENP8 inhibition, confirmed | Recombinant SENP8, Z-RLRGG-aminoluciferin luminescence, 60 min | AID 488912 | 6,200 tested, 40% active | shares compounds with SENP7 block | inhibition, % at 12.5 µM;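 active = mean inhibition across replicates above about 50%, limit read from the data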
SENP6 confirm: confirmation of human SENP6 protease inhibitors. shares compounds with SENP7 block. AID 488915. 6,200 tested, 58% active. inhibition, % at 12.5 µM. recombinant SENP6, Z-RLRGG-aminoluciferin luminescence
SENP7 conf: confirmation of human SENP7 protease inhibitors. inhibition, % at 12.5 µM. shares compounds with SENP7 block. 6,200 tested, 69% active. recombinant SENP7, Z-RLRGG-aminoluciferin luminescence, 40 min. AID 488917
Casp3 SENP sel: inhibits human caspase-3 in SENP selectivity test; shares compounds with SENP7 block; purified caspase-3, Z-DEVD-aminoluciferin luminescence, 60 min; inhibition, % at 12.5 µM; 6,200 tested, 60% active; AID 488918;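 active = mean inhibition above about 50%, limit read from the data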;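 note: plate controls were enzyme with DMSO for no effect and wells without caspase-3 for full effect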
Luc interf: interferes with luciferase luminescence in SENP counter-screen | inhibition, % at 12.5 µM | shares compounds with SENP7 block | 6,200 tested, 39% active | Pre-incubated SENP8/Z-RLRGG-aminoluciferin, luciferase luminescence interference;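 active = mean inhibition above about 50% when retested at one dose, limit read from the data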;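 note: plate controls were DMSO wells with completed reaction for no effect and substrate without enzyme for full effect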
* = called active by the depositor; i = inactive; x = no result given.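 Rule for the calls, unless noted: active = mean inhibition above about 50% in the one-dose retest (limit read from the data); inactive = the rest.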

SMILES | HSP90 refold inh | SENP7 block | Platelet DG rel | SENP8 block-1 | SENP6 inh | SENP8 block-2 | SENP8 confirm | SENP6 confirm | SENP7 conf | Casp3 SENP sel | Luc interf
NS(=O)(=O)c1ccc(-c2ccc(/C=N/Nc3ccc(C(=O)O)cc3)o2)cc1 | 10 | 10 | 6 | 2 | -4 | -338 | x | x | x | x | x
CC(=O)Nc1ccc(-c2nnn(CC(=O)c3ccc(F)cc3)n2)cc1Cl | -3 | -1 | -2 | 1 | 82* | 17 | 14 | 9 | 3 | -2 | -1
CSc1ncccc1C(=O)Nc1nc2ccc(S(C)(=O)=O)cc2s1 | -3 | 5 | 5 | 2 | -11 | -62 | x | x | x | x | x
O=C(Nc1ccc(Cl)cc1)c1ccc2c(c1)OCO2 | 10 | 76* | 9 | 37 | 73* | 22 | 37 | 54* | 88* | 74* | 18
COc1cc(NC(=O)CCCNC(=O)c2ccc(Cl)cc2)cc(OC)c1OC | 1 | -2 | 0 | 1 | 13 | 15 | x | x | x | x | x
O/N=C(/CCc1ccccc1)c1ccc2c(c1)OCCO2 | -1 | 52* | 9 | 47 | 13 | 5 | 70* | 69* | 88* | 44 | 72*
O=c1c2ccccc2nc(-c2ccco2)n1Cc1ccccc1 | 1 | 69* | 23 | 63* | 77* | 8 | 79* | 76* | 89* | 78* | 77*
COc1ccc(NC(=O)Nc2ccccc2C(N)=O)cc1OC | -2 | 36 | 6 | 7 | -22 | 11 | x | x | x | x | x
CC(C)(C)NCCCCOc1ccccc1F | -2 | 84* | 10 | -4 | 5 | 6 | 16 | 0 | -3 | -1 | -3
Cc1nc(C)c(-c2csc(Nc3ncccc3C)n2)s1 | -3 | 59* | 5 | 61* | 67* | 5 | 52* | 60* | 86* | 50 | 25
CCOc1cc(/C=N/Nc2ccc(C(=O)O)cc2)ccc1OC(=O)c1ccccc1C | 12 | 3 | -3 | 4 | -8 | -153 | x | x | x | x | x
CCCNS(=O)(=O)c1ccc(NC(=O)c2ccccn2)cc1 | 6 | 57* | x | 41 | 69* | 16 | 36 | 35 | 79* | 76* | 58*
CSc1nc2ccc(NC(=O)c3ccco3)cc2s1 | 3 | 10 | 12 | -5 | 5 | 0 | x | x | x | x | x
COc1ccc(-c2cccc(C(=O)Nc3cccc(C(=O)O)c3)c2)cc1 | -2 | 59* | -48 | 53* | 84* | 0 | 69* | 83* | 96* | 20 | 77*
O=C(NNC(=S)NC(=O)c1ccccc1[N+](=O)[O-])c1ccccc1O | 2 | 2 | 2 | 1 | 15 | 15 | x | x | x | x | x
CC1Oc2ccccc2C(=O)N(CC(=O)c2ccc3c(c2)OCCO3)C1=O (stereo unspecified) | 2 | 6 | 13 | 6 | 28 | 8 | x | x | x | x | x
O=C(O)c1ccc(C(=O)C(=O)c2ccccc2)cc1 | -1 | 17 | 10 | 38 | 66* | 15 | 43 | 40 | 80* | 85* | 67*
CCCOc1ccc(C(=O)Nc2ccc(Cl)cn2)cc1 | 13 | 84* | 6 | 71* | 78* | 7 | 21 | 23 | 50* | 40 | 20
COC(=O)[C@@]1(C)[C@H]2C(=O)N(C)C(=O)[C@H]2[C@H]2CN=C(SCc3ccc(Cl)cc3)N21 | x | 0 | x | x | x | 15 | x | x | x | x | x
Cc1cc(NC(=O)c2ccoc2C)ccc1Br | x | 97* | x | 97* | 100* | 4 | 98* | 99* | 102* | 95* | 96*
COc1ccc(-c2nc(CSCC(=O)NC3CCN(Cc4ccccc4)CC3)c(C)o2)cc1OC | -2 | -2 | -8 | -8 | -7 | 1 | x | x | x | x | x
COc1ccc(-c2csc(Nc3ncccc3C)n2)cc1 | 0 | 93* | 6 | 92* | 100* | 11 | 95* | 97* | 102* | 87* | 92*
O=C(COc1ccc(Cl)cc1Cl)Nc1ccccn1 | 87* | 100* | x | 98* | -10 | 10 | 96* | 98* | 101* | 96* | 80*
O=C(C1=NN(c2ccccc2)C(=O)CC1)N1CCc2ccccc2C1 | -3 | -1 | 1 | 2 | 13 | 0 | x | x | x | x | x
CCOC(=O)n1cnc2nc(N)nc(SC)c21 | x | x | x | x | x | -37 | x | x | x | x | x
SMILES | HSP90 refold inh | SENP7 block | Platelet DG rel | SENP8 block-1 | SENP6 inh | SENP8 block-2 | SENP8 confirm | SENP6 confirm | SENP7 conf | Casp3 SENP sel | Luc interf
COc1cc(-c2ccc(NC(C)=O)c(OC)c2)ccc1NC(C)=O | 3 | 2 | 15 | 0 | 4 | 17 | x | x | x | x | x
Cc1cc(N/C=C/C(=O)c2ccc(Br)cc2)no1 | 1 | 1 | -7 | -8 | -25 | -10 | x | x | x | x | x
CCOc1ccc(OCCCC(=O)N(CC)CC(=O)Nc2c(F)cccc2F)cc1 | x | -2 | x | 4 | -13 | 1 | x | x | x | x | x
COc1ccc(O)c(-c2cc(-c3ccccc3Cl)[nH]n2)c1 | -9 | 38 | 5 | 46 | 49 | -3 | x | x | x | x | x
Oc1cc(Nc2ccccc2)cc2cccnc12 | x | -4 | x | -3 | 23 | -22 | x | x | x | x | x
COc1cc(NS(=O)(=O)c2ccc(NC(=O)/C(=C/c3ccccc3Cl)NC(=O)c3ccccc3)cc2)nc(OC)n1 | -1 | 4 | -31 | 3 | 64* | 17 | -20 | -17 | -3 | -7 | -5
CC(=O)/C(N=Nc1ccc(C(=O)O)cc1)=C(\C)O | -2 | 67* | 24 | 44 | 76* | 26 | 58* | 58* | 87* | 92* | 73*
O=C(N/N=C/C(Cl)=C\c1ccccc1)c1cccs1 | -3 | 43 | 10 | 52* | 63* | -19 | 9 | 59* | 85* | 31 | 9
CSc1ccc(/C=N/NC(=O)c2cccc(O)c2)cc1 | 6 | 90* | 72* | 75* | 91* | -257 | 7 | 81* | 96* | 86* | 83*
O=C1/C(=C/c2ccccc2)Oc2cc(OC(=O)N3CCOCC3)ccc21 | 3 | -8 | -7 | -16 | -15 | -3 | x | x | x | x | x
CCc1ccc(NC2=CC(=O)C(=O)c3ccccc32)cc1 | x | 55* | x | 70* | 26 | i | 9 | 23 | 12 | 4 | 5
O=c1[nH]c(Nc2ccccc2Cl)cc2ccccc12 | x | 92* | -11 | 96* | 99* | -492 | 57* | 86* | 69* | 27 | -2
COc1ccccc1NC(=O)C(=O)Nc1ccc2c(c1)N(C(=O)C1CC1)CCC2 | x | 56* | 6 | -19 | -8 | 6 | -8 | -6 | -9 | 5 | 1
CCOc1ccc2nc(N3CCCCCC3)sc2c1 | 2 | 62* | 2 | 37 | 55* | 2 | 51* | 55* | 84* | 50* | 57*
